hgDAF-12 ag: activates the H. glycines DAF-12 receptor ligand-binding domain; actives 1.8% (n = 370,000); activation, % at 6.8 µM; HEK293 GAL4-hgDAF12 UAS-luciferase reporter, agonist luminescence; normalized to butyrate control;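 active = activation above a cutoff set at the mean of all screened compounds plus 3 SD, cut at about 10% in these data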
DAX1 inh-1: blocks DAX1 repression of SF-1 activated StAR promoter; HEK293T StAR-luciferase reporter, SF-1/DAX-1 repression relief; inhibition, % at 6.8 µM; actives 1.1% (n = 370,000); AID 652010;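 active = inhibition above the mean over all tested compounds plus 3 SD, cut at about 3.6% in these data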;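 also: higher inhibition means more luminescence from relief of DAX-1 repression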
ssDAF12 agonist: S. stercoralis DAF-12 activation, primary screen | activation, % at 6.8 µM | HEK293 ssDAF-12/GRIP1 lit1-tk-luc reporter, luminescence; % of 3 µM dafachronic acid response | actives 1% (n = 370,000);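 active = activation above the mean over all tested compounds plus 3 SD, cut at about 0.9% in these data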
hcDAF-12 act: activators of H. contortus DAF-12 nuclear receptor; activation, % at 6.8 µM; actives 1.4% (n = 370,000); HEK293 hcDAF-12 lit1-tk-luc reporter, luminescence; 0% DMSO, 100% Δ7-dafachronic acid;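 active = activation above the mean of all tested compounds plus 3 SD, cut at about 5.5% in these data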
DAX1 inh-2: inhibitors of human orphan nuclear receptor DAX1 (NR0B1); P51843; HEK293 Gal4-DAX1 luciferase reporter, luminescence; inhibition, % at 6.75 µM; actives 0.99% (n = 340,000); AID 504766;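 active = inhibition above the mean over all tested compounds plus 3 SD, cut at about 4.2% in these data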;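 also: inhibition shows as a rise in luminescence from relieved DAX1 repression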
Target sequence (P51843 207-470 limits assumed): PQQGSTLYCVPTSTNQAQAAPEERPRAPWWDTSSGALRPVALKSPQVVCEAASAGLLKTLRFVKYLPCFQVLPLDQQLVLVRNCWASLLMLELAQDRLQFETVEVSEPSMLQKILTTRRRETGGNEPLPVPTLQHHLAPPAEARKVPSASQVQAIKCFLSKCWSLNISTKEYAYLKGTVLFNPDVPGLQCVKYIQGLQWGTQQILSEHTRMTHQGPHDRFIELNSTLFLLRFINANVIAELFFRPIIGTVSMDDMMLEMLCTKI
Large screens that a line does not name were inactive. Most compounds without a hit are left out; they make up all but 4.1% or so of the library.

O=C(Nc1ccc(-c2ccccc2)cc1)c1ccccc1	none
FC(F)(F)c1ccccc1NC(=S)OC1CCC12CCC(c1ccccc1)CC2 (stereo not drawn)	none (no result: DAX1 inh-2)
CCN(CC)C(=O)CC[C@H]1CC[C@]2(CCCN(Cc3nccs3)C2)O1	none (no result: DAX1 inh-2)
COc1ncnc2c1cnn2-c1ccccc1	none
CC(CCc1ccccc1)NC(=O)[C@@H]1Cc2ccccc2CN1 (stereo partly drawn)	none
CC(=C\C=O)/C(C)=C/CC[C@@H]1O[C@@H]2C[C@@H]3O[C@](C)(C[C@H]4C[C@H](O)[C@@H]5O[C@@H]6C[C@H](O)[C@@H](C)O[C@@]6(C)CC[C@H]5O4)[C@@H](O)CC[C@@]3(C)O[C@H]2[C@@H](O)[C@@H]1C	none (no result: DAX1 inh-1, DAX1 inh-2)
CC(C)N(C(=O)CSc1nc2ccccc2n1-c1ccccc1)C(C)C	none
COCCNC(=O)C1(C)C=CC2(CCCCC2)N1C(=O)c1ccccc1 (stereo not drawn)	DAX1 inh-2 4.7
Cc1nc(NC(=O)c2cccc(Cl)c2)sc1C(=O)N1CCCCC1	hgDAF-12 ag 11
Cc1ccc(-n2nc3ccc(N)cc3n2)cc1C	hcDAF-12 act 5.8
O=C(CNS(=O)(=O)c1ccc(Br)s1)N1CCN(c2ccccn2)CC1	none (no result: DAX1 inh-2)
COc1ccc2c3c([nH]c2c1)[C@]1(CCNC=O)Nc2ccccc2C1=NCC3	none (no result: DAX1 inh-1, DAX1 inh-2)
FC(F)(F)c1cnc(Oc2cccc3ccccc23)c(Cl)c1	ssDAF12 agonist 1.0
CN(C)C(=O)C1(c2ccccc2)CCN(S(=O)(=O)c2ccccc2)CC1	none
Cc1nn(-c2ccccc2)c2c1C(c1ccc(F)cc1F)C(C#N)=C(N)O2 (stereo not drawn)	none
S=C(Nc1ccccc1)Nc1ccccc1-n1cccc1	hcDAF-12 act 5.7 (no result: DAX1 inh-2)
CCc1ccc(NC(=O)c2cccc(C(=O)Nc3ccc(CC)cc3)n2)cc1	none
CCOC(=O)NC(=O)C(=CNc1ccc(C)cc1)C(=O)NC(=O)OCC	hcDAF-12 act 6.5
Cc1cccnc1NC(=O)c1ccc(S(=O)(=O)N2CCCCC2)cc1	none
COC(=O)[C@]12C[C@H](CC(=O)N3CCOCC3)C(=O)N(Cc3ccco3)C1=C[C@H](C(C)(C)C)O[C@@H]2C	none (no result: DAX1 inh-2)
CC(C)=C(C#N)c1nc2ccccc2s1	DAX1 inh-2 5.4
Nc1nc(SCn2nnc3ccccc3c2=O)n[nH]1	DAX1 inh-2 6.8
N#C/C(=N\Nc1ccccc1F)C(=N)N1CCCCC1	hgDAF-12 ag 11.1
Cn1c(SCCc2ccccc2)nnc1-c1ccco1	hgDAF-12 ag 13 (no result: DAX1 inh-2)
CC(C)(C)OC(=O)N(CCc1ccccc1)Cc1ccc(OCc2cccc(NC(=O)C3CC3)c2)cc1	none
CCOC(=O)c1cc(C#N)c(SCC(N)=O)[nH]c1=O	DAX1 inh-2 4.5
COc1ccc(-c2cc3ccccc3n2CC(O)CN2CCC(C)CC2)cc1 (stereo not drawn)	hcDAF-12 act 5.7
Cc1onc(-c2c(F)cccc2Cl)c1-c1ncc(-c2ccc(Cl)cc2)o1	none (no result: DAX1 inh-2)
CCOC(=O)C(C)n1nc(/C=C/c2ccc(OC)cc2)ccc1=O (stereo not drawn)	none
CC(C)N(C(=O)c1nn(C)c2c1CSc1ccccc1-2)C1CCCCC1	none
CCc1ccc(-c2csc(-c3c[nH]c4ccccc34)n2)cc1	hcDAF-12 act 6.2
C/C(=N\NC(=O)COc1ccc(C)cc1C(C)C)c1ccc(-n2ccnc2)cc1	hgDAF-12 ag 11
Cc1ccc(CC2C(=O)N(c3nc(C)cc(C)n3)C(=O)C2C)cc1 (stereo not drawn)	none
CC1CC(C)CN(CCCNC(=O)c2ccc3nc(N4CCCCC4)sc3c2)C1 (stereo not drawn)	none
CCC(CO)Nc1ncnc2c1cnn2-c1ccc(Cl)cc1 (stereo not drawn)	DAX1 inh-1 4.0
Cc1nc(C)n(CC(=O)N2CCCC(C(=O)c3cccc4ccccc34)C2)n1 (stereo not drawn)	hgDAF-12 ag 11
CCc1c(C)c2ccc(OC(C)C(=O)NC(Cc3c[nH]c4ccc(O)cc34)C(=O)O)c(C)c2oc1=O (stereo not drawn)	none
O=C(/C=C/c1ccc(F)cc1)N1CCc2ccccc2C1	DAX1 inh-1 3.8
Cc1ccc(Nc2nc(-c3ccc(C)cc3)c(CC(=O)O)s2)cc1	none
COc1ccc(-c2nnn(CC(=O)N3CCN(c4ccc(F)cc4)CC3)n2)cc1	DAX1 inh-2 5.3
O=C(Cc1csc(Nc2nc(=S)[nH]c3ccccc23)n1)NCc1ccccc1Cl	ssDAF12 agonist 1.2, hcDAF-12 act 5.9
Cc1ccc(C(=O)/C=C\Nc2ccc(C)c(C)c2)cc1	hgDAF-12 ag 12.9
O=c1cc(C=NNc2ccccc2)[nH]c(=O)[nH]1	DAX1 inh-2 4.9
CCOc1cnc(C(=O)NNC(=O)C(Br)C(C)C)o1 (stereo not drawn)	DAX1 inh-2 7.8
Cc1ccc(NC(=O)C(=O)c2ccc(C)cc2)cc1	hgDAF-12 ag 12.4
O=C(CN1CCN(c2ccccc2)CC1)Nc1scc2c1c(=O)oc1ccccc12	DAX1 inh-2 4.7
C=CCN1C(=O)[C@@H](CC(=O)NCCCN2CCCC2=O)[C@]2(C(=O)OC)CCCCC=C12	none (no result: DAX1 inh-2)
c1ccc(CCc2nc3ccccc3[nH]2)cc1	hgDAF-12 ag 13.1
CCC(=O)N/C(=N/c1nc(C)cc(C)n1)Nc1ccccc1	none
COC(=O)CSc1nc2cc(C)cc(C)c2cc1C#N	none
O=C(NC1CCCCC1)c1cc2nc3c(c(C(F)(F)F)n2n1)CCCC3	none
Cc1ccc(C(=O)N2CCN(Cc3ccc4c(c3)OCO4)CC2)o1	none
O=C(NC(=S)NNC(=O)[C@H]1C[C@@H]1c1ccccc1)c1cccc(F)c1	ssDAF12 agonist 1.4
O=C(NC1CCCCN(Cc2cccc(F)c2)C1=O)c1ccc(-c2ccccc2)cc1 (stereo not drawn)	none (no result: DAX1 inh-2)
COc1ccc(CNC(=O)C2CCCN(c3nc4ccccc4o3)C2)cc1 (stereo not drawn)	none (no result: DAX1 inh-2)
O=C(Nc1ccccc1)C1=C[C@H](c2ccccc2)C[C@H](OCCCCO)O1	hcDAF-12 act 5.7
CCN(CC)C(=O)CC[C@H]1CC[C@]2(CCCN(Cc3ccccc3)C2)O1	none (no result: DAX1 inh-2)
Cc1ccc(NC(=S)c2nc3ccccc3s2)cc1	none
CCCCNC(=O)C[C@H]1C[C@@]2(C(=O)OC)C(=C[C@H](C(C)C)O[C@@H]2C2CC2)N(Cc2ccc(Cl)cc2Cl)C1=O	none (no result: DAX1 inh-2)
CN1C(=O)/C(=C/c2ccc(O)c([N+](=O)[O-])c2)N(C)C1=S	DAX1 inh-2 4.2
CCCN(CCC)S(=O)(=O)c1cccc(-c2csc(C)n2)c1	none
CCc1c(C)nc2cc(-c3ccc(Cl)cc3)[nH]n2c1=O	hgDAF-12 ag 10.9, DAX1 inh-2 4.8
CCOC(=O)C1CCN(C(=O)/C=C/c2ccccc2)CC1	hgDAF-12 ag 11.9
COC(=O)C(Cc1c[nH]c2ccccc12)NC(=O)c1ccccc1Br (stereo not drawn)	ssDAF12 agonist 1.1
CC(=O)Nc1ccc(S(=O)(=O)N2CCCN(c3nc(C)cc(C)c3C#N)CC2)cc1	none
Cc1cccc(C(=O)NCCN(C)C)c1	none

Compound activity as filed in PubChem BioAssay.
